Laboratory results taken from PubChem BioAssay AID1053124 (Broad Institute, 2014).
Entries with a potency or affinity are not part of this list. Activity calls are given as the source filed them.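 How the source made its calls: active means cell killing whose fitted half-effect concentration is at most twice the top valid dose tested; inconclusive means flat curve with 30 to 70% killing, or a poor fit; inactive means effect in the rising direction, plus the rest.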

Assay: A549 cell cytotoxicity, dose response, cytotoxicity control, ATP luminescence, cherry-pick, set 2 (AID 1053124)
Settings: A549 viability, ATP luminescence (CellTiter-Glo), 72 h; series mostly up to 26 µM

Compound | outcome
N#Cc1ccc(OCC(=O)OCC(=O)N2CCc3ccccc32)cc1 | inactive
CCN(CC)CCNC(=O)c1sc2nc(-c3ccccc3)cn2c1C | inactive
CCOC(=O)c1c(NC(=O)CSc2ncccn2)sc2c1CCN(Cc1ccccc1)C2 | inactive
CCOC(=O)c1c2ccc(OCC(=O)NN)cc2n2ccccc12 | inactive
Cc1ccc2nc3c(cc(S(=O)(=O)c4ccccc4)c(=N)n3Cc3ccco3)c(=O)n2c1 | inactive
Cc1cccn2c(=O)c(/C=C(\C#N)C(=O)NC3CCS(=O)(=O)C3)c(N3CCC(C(N)=O)CC3)nc12 (stereo unspecified) | inactive
CCC(C)n1c(=N)c(C#N)cc2c(=O)n3cc(C)ccc3nc21 (stereo unspecified) | inactive
Cc1ccc(O)c(NC(=S)NC(=O)COc2ccc(Br)cc2)c1 | inactive
CCN(CC)c1ccc2cc(S(=O)(=O)c3ccc(Cl)cc3)c(=O)oc2c1 | inactive
Cc1ccc(-n2nnnc2CNC(=O)C(=O)c2c[nH]c3ccccc23)cc1C | inactive
CCOc1ccc(S(=O)(=O)Nc2ccc(C(=O)N(CC)CC(=O)NCc3cccs3)cc2)cc1 | inactive
O=C(O)C1=CC[C@@H](c2ccc(Cl)cc2)N(S(=O)(=O)c2ccc(Cl)cc2)[C@H]1c1ccc(F)cc1 | inactive
COc1ccc(CNC(=O)c2sc(=O)n(Cc3ccc(C)cc3)c2C)cc1OC | inactive
O=C(O)[C@@H]1CCCN1S(=O)(=O)c1cccc(S(=O)(=O)N2CCC[C@H]2C(=O)O)c1 | inactive
O=C(NCc1ccc(F)cc1)C1CCCN1C(=O)Nc1cccc(F)c1 (stereo unspecified) | inactive
O=C(O)c1cccc(NC(=O)c2cn(-c3ccccc3)nc2-c2cccc(Br)c2)c1 | inactive
